IP6K1 inh: blocks human inositol hexakisphosphate kinase 1; IP6K1 kinase, ADP-Glo luminescence, 2 h; hits give low values; 0.81% of 140,000 active; Q92551; activity change, % (series mostly up to about 58 µM); in the data active means activity change below about -25%
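ADP-Glo luminescence measures ADP made by human IP6K1 during a 2 h RT reaction with ATP/IP6 (mix at 1.3 mM/130 uM); top library doses 57.5 and 19.1 uM final.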
SNCA expr inhib: reduces expression of the alpha-synuclein gene. HEK-293 SNCA-luciferase knock-in, luminescence, 24 h. Potency, µM (titrated, usually from 57.2 µM), without a hit: at the highest dose activity change, negative = inhibition, most hits filed as inhibitors. 0.17% of 140,000 active;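 further: potency means the concentration at half of the fitted maximal effect; plate controls were DMSO cells for no effect and cell-free wells for full effect; nearly all actives have a fitted effect of over 45% in size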
SNCA viab count: counter-screen for SNCA expression inhibitors: cell viability; HEK-293-SNCA-luc viability, GF-AFC fluorescence, 24 h; Potency, µM (titrated, usually from 57.1 µM), without a hit: at the top dose activity change, negative = cytotoxicity, usual class: cytotoxic; 0.12% of 150,000 active; AID 1671193;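 further: potency means the concentration at half of the fitted maximal effect; 0% = DMSO-treated cells and -100% = medium-only wells without cells; nearly all actives have a fitted effect of over 30% in size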
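Cytotoxicity counterscreen: after 24 h compound treatment of genome-edited SNCA-luciferase HEK-293 cells, live-cell protease substrate GF-AFC read by fluorescence after 30 min; activity scaled between DMSO (0%) and medium-only (-100%), curves Hill-fitted.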
GPT2 inh: GPT2 alanine aminotransferase inhibition | 0.25% of 100,000 active | AID 1671188 | Q8TD30 | Recombinant GPT2, coupled pyruvate oxidase/HRP Amplex Red fluorescence | Potency, µM (highest dose often 57.7 µM), for the others: at the highest dose activity change, negative = inhibition, most hits filed as inhibitors; further: potency means the concentration at half of the fitted maximal effect; nearly all actives have a fitted effect of over 60% in size
Target sequence (Q8TD30 whole entry, looked up): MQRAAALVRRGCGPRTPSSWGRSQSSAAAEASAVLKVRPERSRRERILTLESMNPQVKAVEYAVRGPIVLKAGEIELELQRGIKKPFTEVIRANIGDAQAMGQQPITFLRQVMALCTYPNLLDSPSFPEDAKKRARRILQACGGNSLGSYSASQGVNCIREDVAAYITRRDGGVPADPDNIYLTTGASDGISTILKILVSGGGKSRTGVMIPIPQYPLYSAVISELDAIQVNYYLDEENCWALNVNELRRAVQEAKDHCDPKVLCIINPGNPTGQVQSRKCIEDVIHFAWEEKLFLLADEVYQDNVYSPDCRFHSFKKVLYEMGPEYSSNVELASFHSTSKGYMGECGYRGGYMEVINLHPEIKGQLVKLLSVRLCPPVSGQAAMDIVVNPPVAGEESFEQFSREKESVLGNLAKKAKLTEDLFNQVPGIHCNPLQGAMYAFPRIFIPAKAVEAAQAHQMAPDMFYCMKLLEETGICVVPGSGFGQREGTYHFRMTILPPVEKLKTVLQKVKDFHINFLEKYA
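Inhibition is scored from Amplex Red fluorescence generated when pyruvate oxidase and HRP act on pyruvate released by GPT2. Reactions contain 10ng/uL enzyme, 250uM a-KG and 2mM L-alanine and run 30 min at room temperature.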
IP6K1 inh cnf: human IP6K1 inhibition, confirmatory. shares compounds with IP6K1 inh. recombinant IP6K1 kinase, ADP-Glo luminescence, 2 h. Potency, µM (titrated, usually from 49 µM), inactives show at the top dose activity change, negative = inhibition, hits mostly inhibitors. 13% of 1,200 active; further: potency means the concentration at half of the fitted maximal effect; nearly all actives have a fitted effect of over 65% in size
* hit, by the source's call; i = inactive; ? = inconclusive; . = no result shown; [ ] = remark or other dose. Compounds with a hit are over-represented: about 1% of the library has one in this group of screens. Unless noted, the call rests on the fitted dose curve; in most records, active means well fitted curve in the direction sought with a large enough effect; inconclusive means small, poorly fitted or top-dose-only effect, or another doubt; inactive means no such curve, though single readings can be large; an effect the other way counts as inactive or inconclusive. Unless noted, on the % scale 0 is the no-effect control and ±100 the full control effect.

SMILES | IP6K1 inh | SNCA expr inhib | SNCA viab count | GPT2 inh | IP6K1 inh cnf
Cc1ccc(-c2cc(C(F)(F)F)nn2-c2ccc(S(N)(=O)=O)cc2)cc1 | 7 | 22% | ? | -3% | .
CCOC(=O)c1c(NC(C)=O)c2c3c(sc2n1Cc1nc(-c2ccccc2Cl)oc1C)CCCC3 | -30* | ? | -23% | . | 11%
COc1ccccc1N1CCN(S(=O)(=O)CCNC(=O)C(c2ccccc2)c2ccccc2)CC1 | 16 | -1% | -7% | . | .
O=C(NC1CCCCC1)c1ccc2nnc(-c3cc(C(F)(F)F)cc(C(F)(F)F)c3)n2c1 | 7 | -25% | -6% | i | .
CC#C[C@@H](CC(=O)O)c1ccc(OCc2cccc(-c3ccc(C(F)(F)F)cc3)c2)cc1 | -28* | . | -11% | ? | ?
O=C(CCCCn1c(=O)c2ccccc2n(Cc2cccc(Cl)c2)c1=O)NCc1ccc2c(c1)OCO2 | -28* | 25% | 5% | . | -7%
Cc1cc(C)cc(NC(=O)c2cc(-c3ccc[nH]3)n[nH]2)c1 | 22 | 189% | -13% | 3% | .
COc1ccc2oc(=O)cc(CN3CCN(c4ccc(F)cc4)CC3)c2c1 | -25* | 4% | -8% | . | -21%
O=C(NC[C@H](O)CO)c1ccncc1Nc1ccc(I)cc1F | . | 30% | -13% | i | -2%
COC[C@H]1C[C@@H](N(C)C)[C@H](O)[C@@H]1O | -25* | 18%[87.6 µM] | 4%[87.6 µM] | i | ?
Cc1ccc(NC(=O)CCc2nc3cccnc3n2-c2ccccc2)cc1Cl | 22 | 5% | -11% | . | .
Cc1ccc(Cn2c(Cc3ccccc3)nc3ccccc32)cc1 | -27* | -22% | 3% | . | -18%
O=c1c(-c2ccc(O)cc2)coc2cc(OC3O[C@H](CO)[C@H](O)[C@H](O)[C@H]3O)cc(O)c12 (some centres not stated) | . | 5.4µM* | -8% | ? | .
O=C(c1ccc(N2CCCC2)nc1)N1CCC(N2CCOCC2)CC1 | 1 | -18% | -13% | -21% | .
CCc1nc2c(c(-c3ccc(Cl)cc3)n1)CCN(Cc1cccc3ccccc13)CC2 | -4 | -21% | 3% | i | .
O=Cc1cccc(-c2ccccc2F)c1 | -29* | 22%[87.6 µM] | 8%[87.6 µM] | 3%[88.5 µM] | ?
O=Cc1cccc(-c2cccc(C(F)(F)F)c2)c1 | -36* | 2%[87.6 µM] | -2%[87.6 µM] | i | ?
Nc1c(S(=O)(=O)O)cc(Nc2ccc(Nc3nc(Cl)nc(Nc4ccc(S(=O)(=O)O)cc4)n3)c(S(=O)(=O)O)c2)c2c1C(=O)c1ccccc1C2=O | . | -5% | -16% | i | 2.9µM*
COc1ccc(N2CCN(C(=O)C3CCN(S(=O)(=O)c4cnc[nH]4)CC3)CC2)cc1 | -29* | 5% | -9% | . | 13%
CCN(C(=O)CSc1nc(-c2ccccc2)no1)c1cccc(C)c1 | -44* | ? | ? | . | 31%
Cc1ccc(S(=O)(=O)c2nc(-c3cccs3)oc2N2CCC(C)CC2)cc1 | -20 | 40% | 11% | . | .
COc1ccc(-c2ccc3c(c2)C(=O)N2CC[C@H](n4nnc(C(N)=O)c4C(N)=O)C[C@H]2C(=O)N3)c(OC)c1 | -44* | 20% | -1% | ? | ?
COc1ccc(-c2c(C(=O)NCc3ccccn3)nc3sccn23)cc1 | -30* | -4% | -6% | 2% | 1%
O=C(Nc1cccc(F)c1)Nc1ccnn1C1CCN(C(=O)C2CCC2)CC1 | -32* | 19% | 4% | -1%[11.5 µM] | -5%
CCOc1ccc(C2CC(=O)NC(NC(=O)c3ccc(C)cc3)=N2)cc1 (configuration not stated) | 0 | 0% | 2% | . | .
SMILES | IP6K1 inh | SNCA expr inhib | SNCA viab count | GPT2 inh | IP6K1 inh cnf
O=C(Cn1c(=O)oc2cc(Cl)ccc21)Nc1cccc(C(F)(F)F)c1 | -28* | ? | -10% | . | 28%
Cc1cccc(N2CCN(c3ccc(C(=O)O)cc3NC(=O)c3cccc(Cl)c3)CC2C)c1 (configuration not stated) | -28* | -12% | 4% | . | ?
Cc1cc(C)c(NC(=O)Cn2c(=O)n(Cc3ccccc3)c(=O)c3c(C)c(C(=O)N(C)C)sc32)c(C)c1 | 23 | -12% | 2% | . | .
COc1ccc(S(=O)(=O)N2CCC(C(=O)Nc3cc(C(F)(F)F)ccc3Cl)CC2)cc1 | -43* | ? | ? | . | -12%
CCCCOc1ccccc1C1CC(=O)Nc2cc(C)c(C)cc21 (configuration not stated) | -28* | ? | ? | . | -10%
COc1cccc(-c2ccc(C(=O)NCCN[S+](=O)([O-])c3cccc(C(F)(F)F)c3)cc2)c1 | 2 | . | . | . | .
O=S(=O)(c1ccc(-c2cnc(C3CC3)o2)cc1)N1CCN(c2cccc(Cl)c2)CC1 | -6 | -5% | 11% | . | .
CC(C)Cn1c(-c2cccc(Br)c2)nc2ccccc21 | -33* | -20% | -11% | . | -23%
COc1ccc(S(=O)(=O)N(CC(=O)NC(C)c2ccccc2)c2ccc(C)cc2)cc1OC (configuration not stated) | -33* | 6% | 2% | . | ?
COc1cc(Cl)c(C)cc1NC(=O)CSc1ncc(S(=O)(=O)c2ccc(C(C)(C)C)cc2)c(=O)[nH]1 | -9 | 0% | 8% | . | .
Cc1ccc(-c2nc(CNC(=O)C(C)CN)[nH]c2-c2ccccn2)cc1 (configuration not stated) | 0 | -7% | 1% | -20% | .
Cc1ccc(-c2nc(S(=O)(=O)c3ccc(C)cc3)c(N3CCCCC3)o2)cc1 | -29* | 0% | 0% | . | ?
Cc1cc(Nc2nc(NC(C)c3ncc(F)cn3)ncc2Cl)n[nH]1 (configuration not stated) | -1 | . | -5% | 3% | -11%
COc1ccc(NC(=O)C2CCC(CNS(=O)(=O)c3csc(C(N)=O)c3)CC2)cc1 (configuration not stated) | -39* | -17% | 8% | . | ?
NC(=O)Cn1ccc2cc(OCC3CCN(c4cc(NC5CC5)ncn4)CC3)cnc21 | -11 | -27%[87.6 µM] | -20%[87.6 µM] | 1%[88.5 µM] | .
COc1ccccc1Cn1c(C2CC(=O)N(c3ccccc3OC)C2)nc2ccccc21 (configuration not stated) | -43* | 13% | ? | . | 12%
COc1ccc(C(=O)Cn2c(=O)c(-c3cc(C)ccc3NC(C)=O)nc3ccccc32)cc1 | -15 | -5% | ? | . | .
COc1ccc(NC(=O)CC2C(=O)N(c3ccccc3)C(=O)N2CCc2sccc2C)cc1 (configuration not stated) | -33* | 71% | -12% | . | -12%
CN1CCC(Nc2ncc3ncnc(Nc4ccc(F)c(Cl)c4)c3n2)CC1 | 19 | -46%[25.6 µM] | 8%[23.9 µM] | i | .
O=C(Nc1cccnc1)c1cc(-c2ccccc2F)cc2c1OCCN2Cc1cccnc1 | -49* | ? | ? | -7%[88.5 µM] | ?
CC(C)(C)C(=O)NC1CCCN(c2ccc3nnc(-c4ccccc4)n3n2)C1 (configuration not stated) | 7 | . | . | . | .
COc1ccc(Nc2cc(C(=O)NCc3ccccc3)c3ccccc3n2)cc1 | -44* | -5% | -1% | . | -10%
N#C/C(=C\c1ccc(O)c(O)c1)C(=O)c1ccc(O)c(O)c1 | . | 11% | -8% | ? | .

Bioassay records as filed in PubChem.
